JMJD2A Tudor inh – blocks the human JMJD2A Tudor domain; AlphaScreen JMJD2A-Tudor / H3K4me3 peptide binding; Potency, µM (series often up to 114 µM), for the others: top-dose activity change, negative = inhibition, actives largely listed as inhibitors; AID 504339; O75164; actives 4.4% (n = 390,000); further: on the % scale 0 is the no-effect control and ±100 the full control effect; nearly all actives have a fitted effect of over 50% in size
Sfp inh – blocks B. subtilis Sfp PPTase activity | Q9F4F7 | Biochemical Sfp PPTase activity, qHTS | Potency, µM, inactives show largest response in the series, negative = inhibition, usual class: inhibitors | AID 1490 | actives 3.5% (n = 310,000);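 further: the enzyme is Sfp with the accession as filed and its product quenches rhodamine fluorescence; 0% = enzyme reaction without inhibitor and -100% = no enzyme wells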
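Fluorescence-quenching assay: 15 nM Sfp-PPTase preincubated 15 min at room temperature with compound, then 5 uM rhodamine-CoA and 12.5 uM BHQ-2-labelled YbbR peptide added. Fluorescence (ex 525/em 598 nm) read at start and after 30 min; difference gives rate.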
BAZ2B block – inhibitors of human BAZ2B bromodomain; Q9UIF8; actives 4.4% (n = 360,000); AlphaScreen BAZ2B-H3K14Ac peptide displacement; Potency, µM (doses to about 114 µM), for the others: at the top dose activity change, negative = inhibition, most hits filed as inhibitors; AID 504333; further: on the % scale 0 is the no-effect control and ±100 the full control effect; nearly all actives have a fitted effect of over 60% in size
Target sequence (Q9UIF8 whole entry, looked up): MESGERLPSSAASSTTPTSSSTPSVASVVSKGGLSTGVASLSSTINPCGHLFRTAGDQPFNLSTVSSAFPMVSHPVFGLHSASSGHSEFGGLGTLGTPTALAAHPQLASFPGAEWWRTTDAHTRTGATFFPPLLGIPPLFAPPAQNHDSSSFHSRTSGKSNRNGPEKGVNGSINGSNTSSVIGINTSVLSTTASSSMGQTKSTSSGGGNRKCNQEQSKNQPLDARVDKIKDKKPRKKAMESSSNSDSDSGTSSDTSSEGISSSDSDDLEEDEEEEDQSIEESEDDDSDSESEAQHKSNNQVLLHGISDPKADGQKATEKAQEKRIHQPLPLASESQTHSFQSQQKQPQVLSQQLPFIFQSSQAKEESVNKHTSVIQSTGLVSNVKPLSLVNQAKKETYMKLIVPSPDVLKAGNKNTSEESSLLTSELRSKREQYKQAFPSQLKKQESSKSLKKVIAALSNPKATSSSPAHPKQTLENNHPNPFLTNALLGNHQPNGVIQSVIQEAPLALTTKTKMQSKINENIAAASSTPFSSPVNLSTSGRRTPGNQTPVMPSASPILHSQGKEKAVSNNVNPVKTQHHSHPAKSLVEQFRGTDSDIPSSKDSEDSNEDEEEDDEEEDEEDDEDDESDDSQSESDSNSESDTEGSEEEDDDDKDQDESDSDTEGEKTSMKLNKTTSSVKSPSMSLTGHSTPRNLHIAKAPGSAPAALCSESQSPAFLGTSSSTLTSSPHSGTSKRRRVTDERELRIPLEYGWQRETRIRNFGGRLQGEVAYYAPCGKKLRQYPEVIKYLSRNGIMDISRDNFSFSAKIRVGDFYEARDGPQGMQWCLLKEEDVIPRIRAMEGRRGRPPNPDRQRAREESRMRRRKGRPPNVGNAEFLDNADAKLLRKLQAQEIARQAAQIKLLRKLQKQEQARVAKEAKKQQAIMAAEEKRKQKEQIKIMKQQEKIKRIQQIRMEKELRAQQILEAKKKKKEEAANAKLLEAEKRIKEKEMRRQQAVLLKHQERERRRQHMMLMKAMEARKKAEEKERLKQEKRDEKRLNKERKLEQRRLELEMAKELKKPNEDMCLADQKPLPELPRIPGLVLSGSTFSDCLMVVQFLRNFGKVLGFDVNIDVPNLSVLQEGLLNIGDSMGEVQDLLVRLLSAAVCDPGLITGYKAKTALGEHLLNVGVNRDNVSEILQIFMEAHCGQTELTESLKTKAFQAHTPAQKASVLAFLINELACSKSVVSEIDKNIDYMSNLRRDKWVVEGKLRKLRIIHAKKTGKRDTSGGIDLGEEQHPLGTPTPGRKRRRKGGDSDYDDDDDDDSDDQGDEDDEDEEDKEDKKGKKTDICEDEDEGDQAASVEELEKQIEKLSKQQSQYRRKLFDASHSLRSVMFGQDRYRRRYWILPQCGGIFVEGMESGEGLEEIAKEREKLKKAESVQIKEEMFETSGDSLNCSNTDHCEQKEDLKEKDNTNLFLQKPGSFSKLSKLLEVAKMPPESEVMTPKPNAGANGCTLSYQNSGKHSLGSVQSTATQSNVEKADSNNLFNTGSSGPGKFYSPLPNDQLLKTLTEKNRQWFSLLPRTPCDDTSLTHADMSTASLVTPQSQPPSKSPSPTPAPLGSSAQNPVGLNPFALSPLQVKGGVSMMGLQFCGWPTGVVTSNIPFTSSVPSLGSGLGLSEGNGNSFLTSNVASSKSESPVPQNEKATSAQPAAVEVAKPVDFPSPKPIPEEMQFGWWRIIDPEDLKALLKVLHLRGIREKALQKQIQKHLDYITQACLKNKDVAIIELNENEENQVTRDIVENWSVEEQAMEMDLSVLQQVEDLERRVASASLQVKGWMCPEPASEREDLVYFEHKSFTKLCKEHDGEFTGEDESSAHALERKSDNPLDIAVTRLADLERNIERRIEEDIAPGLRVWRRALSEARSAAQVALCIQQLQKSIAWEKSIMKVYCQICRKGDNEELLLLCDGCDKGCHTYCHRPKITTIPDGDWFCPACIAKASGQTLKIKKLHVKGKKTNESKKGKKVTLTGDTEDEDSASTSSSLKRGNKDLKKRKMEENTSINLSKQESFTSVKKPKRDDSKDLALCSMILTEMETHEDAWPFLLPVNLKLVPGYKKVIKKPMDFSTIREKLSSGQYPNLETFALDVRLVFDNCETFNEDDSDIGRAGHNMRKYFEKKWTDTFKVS
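In this displacement format the biotinylated H3(5-23) peptide acetylated at Lys14 serves as ligand at 50 nM, with BAZ2B at 50 nM in PBS pH 7.4 containing 0.01% Tween-20. Donor and acceptor beads are 10 ug/mL final.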
G9a block – blocks human histone lysine methyltransferase G9a. Q96KQ7. G9a H3K9 monomethylation, AlphaScreen, 2 h. Potency, µM (doses to about 102 µM), for inactives: at the top dose activity, negative = inhibition, actives largely listed as inhibitors. actives 8.8% (n = 350,000). AID 504332; further: on the % scale 0 is the no-effect control and ±100 the full control effect; nearly all actives have a fitted effect of over 75% in size
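G9a (20 nM) preincubated 15 min RT with compounds, then 500 nM biotinylated H3K9 peptide and 20 uM SAM added; 2 h RT reaction. Monomethyl-H3K9 product detected by AlphaScreen with anti-H3K9me1 antibody, streptavidin donor and anti-rabbit IgG acceptor beads.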
12-LOX inh – inhibitors of human 12S-lipoxygenase ALOX12; P18054; purified 12hLO, xylenol orange hydroperoxide absorbance; Potency, µM (series often up to 108 µM), for inactives: top-dose activity change, negative = inhibition, actives largely listed as inhibitors; actives 1.1% (n = 580,000); AID 1671190; further: on the % scale 0 is the no-effect control and ±100 the full control effect
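Purified human 12hLO at 150 nM in 25 mM Hepes, 0.01% Triton X-100, pH 7.0, preincubated 15 min at room temperature with compound. Reaction started with 40 uM arachidonic acid, 30 min at room temperature. Hydroperoxide measured by Fe-xylenol orange, 573/405 nm absorbance ratio.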
HP1b binding inh – blocks HP1-beta chromodomain binding to methylated histone tails. Potency, µM (highest dose often 114 µM), for inactives: at the top dose activity change, negative = inhibition, actives largely listed as inhibitors. actives 0.56% (n = 390,000). AlphaScreen HP1-beta / biotin-H3K9me3 peptide binding; further: nearly all actives have a fitted effect of over 70% in size
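AlphaScreen: HP1-beta (50 nM) preformed 30 min with biotin-H3(1-18)K9me3 peptide (50 nM) in PBS pH 7.4, 0.01% Tween-20. Compound added for 30 min at RT, then streptavidin donor/nickel chelate acceptor beads (10 ug/mL) for 30 min.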
Active calls of the source: *; ? = inconclusive; nt = no result given; [ ] = another dose, or the depositor's remark. In the library only some 8.7% were active in any assay of this set; here they are far more common. The call rests on the fitted dose curve; in most records, active means well fitted curve in the direction sought with a large enough effect; inconclusive means small, poorly fitted or top-dose-only effect, or another doubt; inactive means no such curve, though single readings can be large; an effect the other way counts as inactive or inconclusive. Potency means the concentration at half of the fitted maximal effect.

SMILES	JMJD2A Tudor inh	Sfp inh	BAZ2B block	G9a block	12-LOX inh	HP1b binding inh
Cc1ccc(C(=O)Oc2cccc3cccnc23)cc1	nt	nt	nt	nt	10.9%	nt
COc1ccc(-n2cc(-c3ccccc3)c3c(N4CCN(CCO)CC4)ncnc32)cc1	?	?	?	50.1µM*	?	-8.7%
NC(=O)c1ccc(N2CCCCC2)c(N2C(=O)C3CC=CCC3C2=O)c1 (stereo not drawn)	-5.0%	6.5%	50.1µM*	1.3%[12.7 µM]	0.0%	21.6%
CN1CC(=O)N(c2ccccc2F)Cc2c(NCCO)ncnc21	nt	nt	nt	nt	34.9%[176 µM]	nt
Cn1nc(C(=O)N2CCSCC2)c2ccccc2c1=O	nt	nt	nt	nt	38.0%	nt
O=C(Nc1c(NCC2CCCCC2)c2ccccc2oc1=O)c1cccc(F)c1	nt	nt	nt	nt	15.0%	nt
O=C(O)c1cccc(Nc2nc3ccccc3nc2NS(=O)(=O)c2ccc(Br)cc2)c1	nt	nt	nt	nt	12.6µM*	nt
CCCc1cc(=O)oc2c(C)c(OCC(=O)NCc3ccncc3)ccc12	nt	nt	nt	nt	9.4%	nt
COc1ccc(Cc2c(N)nc(N)nc2N)cc1	6.2%	3.9%	-28.9%	15.1%	-2.7%	21.5%
CN1c2ccccc2N(C)C1(C)c1ccccc1	8.91µM*	?	46.4%	?	?	?
COc1cc(C2C(C(=O)c3cccs3)=C(O)C(=O)N2CCN2CCOCC2)cc(OC)c1OC (stereo not drawn)	2.1%	5.0%	2.5%	?	0.0%	40.2%
CC1CN(c2ncnc3c2oc2ccccc23)CC(C)O1 (stereo not drawn)	-24.4%	4.2%	?	50.1µM*	?	54.3%
Cc1ccccc1N(C(=O)c1csnn1)C(C(=O)NC(C)(C)C)c1cccs1 (stereo not drawn)	10µM*	9.6%	-26.8%	-30.2%	-17.6%	?
CCc1ccc(-c2noc(CSc3nc4ccccc4o3)n2)cc1	nt	nt	nt	nt	26.0%	nt
COc1ccccc1N1CCN(/N=C/c2ccc([N+](=O)[O-])cc2)CC1	28.2µM*	3.3%	17.8µM*	17.8µM*	0.0%	?
COc1ccc(-c2cc(C(=O)OC(C)C(=O)Nc3c(C)n(C)n(-c4ccccc4)c3=O)c3ccccc3n2)cc1 (stereo not drawn)	-8.4%	13.4%	-2.1%	22.3%[59 µM]	-19.6%	-5.2%
Oc1ccccc1C(=S)N1CCN(c2cccc(Cl)c2)CC1	?	15.8µM*	44.7µM*	-8.6%[0.501 µM]	?	?
Cc1ccc(Nc2ncccc2C(N)=O)cc1[N+](=O)[O-]	-14.7%	-11.2%	-30.1%	35.5µM*	-16.1%	-11.6%
Cc1cc2c(cc1S(=O)(=O)N1CCC(C(=O)N3CCCCC3)CC1)OC(C)C(=O)N2 (stereo not drawn)	nt	nt	nt	nt	4.4%	nt
CCCn1c(/N=C/c2c[nH]c3ccccc23)nc2ccccc21	63.1µM*	1.4%	?	9.2%[12.7 µM]	-9.8%	-32.2%
O=C1NCCCCCCN(C(=O)CC(F)(F)F)[C@H]2C[C@H](c3nc(-c4cccnc4)no3)C[C@@H]12	nt	nt	nt	nt	40.2%	nt
O=C(CCS(=O)(=O)c1ccc(Cl)cc1)Nc1ccccc1Br	-5.6%	7.4%	-1.0%	16.3%	29.1%	-4.8%
O=C(NCc1ccccn1)c1ccc(-c2ccc(N3CCCCC3)nc2)cc1	nt	nt	nt	nt	-0.3%	nt
CCCCC[C@@H]1C=C(C(=O)O)[C@H](c2ccc(C)cc2)N1S(=O)(=O)c1ccc(C)cc1	89.1µM*	nt	nt	nt	?	-0.2%
O=C(/C=C/c1ccc(-c2cccc(Cl)c2)o1)c1cc(Cl)ccc1Cl	nt	nt	nt	nt	17.8µM*	nt
SMILES	JMJD2A Tudor inh	Sfp inh	BAZ2B block	G9a block	12-LOX inh	HP1b binding inh
O=C1CC(C(=O)Nc2ccccc2)n2nc(SCc3ccccc3)nc2N1 (stereo not drawn)	nt	nt	nt	nt	-5.6%	nt
Cc1ccc(Nc2nc(CSc3nnc(-c4ccncc4)n3C)cs2)cc1	-28.5%	39.8µM*	-17.8%	39.8µM*	2.7%	8.4%
CCCCC(=O)NC(c1ccco1)c1c(O)ccc2ccccc12 (stereo not drawn)	-35.3%	-10.5%	-38.1%	-25.0%[12.7 µM]	6.8%	-7.3%
c1ccc(Cn2nc(C3CCOCC3)nc2C2CCC2)cc1	nt	nt	nt	nt	48.3%	nt
CCOc1ccc2c(n1)CCN(C(=O)Cc1cccc(F)c1)C2	nt	nt	nt	nt	29.0%	nt
C=CCn1c(CSc2nnc(-c3ccccc3)n2C)n[nH]c1=S	10µM*	?	-2.5%	nt	0.0%	40.5%
CN1CCN(c2ncncc2-c2ccccc2Cl)CC1	nt	12.7%	nt	0.5%[0.501 µM]	39.8µM*	nt
Cc1cc(C(=O)NCc2cccnc2)c(C)s1	nt	nt	nt	nt	-53.8%	nt
COc1ccccc1C=NNC(=O)c1ccncc1	-5.5%	nt	nt	nt	-14.0%	21.1%[57 µM]
COc1ccc(CNC(=O)c2c([S-])n(-c3ccc(C)cc3)c3cccc[n+]23)cc1	3.16µM*	-12.6%	nt	3.98µM*	?	11.9%
O=C(c1csc2nc(-c3ccc(C(F)(F)F)cc3)cn12)N1CCN2CCCC2C1 (stereo not drawn)	nt	nt	nt	nt	16.0%	nt
Cn1c2ccccc2c2nnc(SCC(=O)Nc3cccc(O)c3)nc21	-10.2%	-8.9%	-33.0%	70.8µM*	?	15.9%
Cc1ccc(C(=O)/C=C/c2ccc(-c3cc(Cl)ccc3Cl)o2)cc1	nt	nt	nt	nt	5.01µM*	nt
CCCCC(=O)Nc1cccc(-c2nc3cc(C)ccc3o2)c1	nt	nt	nt	nt	-23.5%	nt
O=C(C1CCN(C(=O)N2CC3CC(C2)[C@H]2CCCC(=O)N2C3)CC1)N1CC=C(c2ccccc2)CC1 (stereo partly drawn)	nt	nt	nt	nt	43.5%	nt
CCS(=O)(=O)N1CCCc2cc(C(=O)Nc3ccccc3C(=O)OC)ccc21	nt	nt	nt	nt	-27.0%	nt
CCOC(=O)C(C)N1C(=O)S/C(=C/c2cc(C)n(-c3ccncc3)c2C)C1=O (stereo not drawn)	?	6.9%	?	50.1µM*	-12.1%	-8.2%
NC(=S)n1[nH]c(-c2ccc([N+](=O)[O-])cc2)c(N=Nc2ccc(O)cc2)c1=O	?	-27.7%	50.1µM*	56.2µM*	?	?

Bioassay records from PubChem BioAssay.
